# Only some compounds are listed: those with a hit (about 4.8% of all), similar ones and a draw of the others.
# ALR H2O2 inh: human ALR oxidase inhibition via reduced H2O2; 290,000 tested, 3.8% active; inhibition, % (no concentration beside the values); P55789; purified ALR, DTT oxidation, H2O2 HRP-luminol luminescence;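 active means mean replicate inhibition above about 79%, with every replicate also reaching it, limit read from the data; inconclusive means only one of the two criteria met; inactive means mean below limit and not every replicate reaching it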
# Target sequence (P55789 whole entry, looked up): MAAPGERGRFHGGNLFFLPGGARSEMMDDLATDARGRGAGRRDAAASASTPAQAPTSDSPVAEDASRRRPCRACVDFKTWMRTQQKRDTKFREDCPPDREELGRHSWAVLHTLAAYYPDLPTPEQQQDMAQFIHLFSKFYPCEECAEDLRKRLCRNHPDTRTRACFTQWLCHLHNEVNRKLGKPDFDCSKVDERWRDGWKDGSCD
# Mot1-301 SUMO: blocks SUMOylation pathway, rescuing yeast Mot1-301 growth; S. cerevisiae Mot1-301 growth rescue, ATP luminescence, 38.5C; percent above DMSO median, 100 means doubled; growth rescue, % at 18.8 µM; 320,000 tested, 1% active; AID 2716;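 active means every valid replicate shows activation above 250% relative to neutral control wells; inactive means the rest, any valid replicate at or below 250%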;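 further: OY570 slx delta 5 strain wells were the positive control but not used for scaling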
# HIF activator: HIF pathway transcriptional activation | U2OS HRE-luciferase reporter, luminescence; normalized: DMSO 0%, desferrioxamine 100% | activation, % at 7.5 µM (by protocol) | 300,000 tested, 0.32% active | AID 1910;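 active means mean activation of at least 10% of the iron chelator positive control signal, with at least half of replicates also reaching 10%; inconclusive means mean and replicate majority disagree about reaching 10%; inactive means mean and most replicates under 10%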
# AI-2 QS mod: Vibrio harveyi AI-2 quorum sensing modulation; Vibrio harveyi JMH597 AI-2 luminescence/OD600 ratio, 9 h; stronger effect = lower value; strain lacks LuxN and CqsS sensors; 0 = neutral-control median; activity change, % at 7.5 µM; 300,000 tested, 0.4% active; in the data active means activity change below about -75%, passing the limit was not always enough; inconclusive means no clear call, values can overlap the other calls;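 further: luminescence divided by OD600 gain over 9 h not by final OD600 alone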
# JMH597 growth: retest Vibrio harveyi JMH597 growth inhibition; shares compounds with AI-2 QS mod; OD600 absorbance, 9 h; lacks LuxN and CqsS sensors; growth inhibition, % at 7.5 µM; 750 tested, 1% active; AID 2726;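 active means every replicate shows growth inhibition above 50%; inconclusive means at least half, but not all, replicates pass that cutoff; inactive means fewer than half of replicates pass it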
# BB721 lum counter: retest counter-screen: lowers luminescence of constitutive-QS Vibrio harveyi BB721 | shares compounds with AI-2 QS mod | 9 h | inhibition, % at 7.5 µM | 750 tested, 95% active | AID 2727;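 active means inhibition above about 80% in every replicate, not just on average, limit read from the data; inconclusive means at least half of replicates past the limit, but not all; inactive means fewer than half of replicates past the limit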
# BB721 growth: retest: blocks Vibrio harveyi BB721 growth; shares compounds with AI-2 QS mod; OD600 absorbance, 9 h; growth inhibition, % at 7.5 µM; 750 tested, 3% active; AID 2728;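 active means every replicate shows growth inhibition above 50%; inconclusive means at least half but not all replicates above 50% inhibition; inactive means under half of replicates above 50% inhibition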
# JMH597 AI-2 mod: Vibrio harveyi AI-2 signaling luminescence modulation – JMH597 strain, confirmation. AID 2736. Vibrio harveyi JMH597 AI-2 quorum sensing luminescence, 9 h; luxN and CqsS knockout, AI-2 only. shares compounds with AI-2 QS mod. 750 tested, 97% active. inhibition, % at 7.5 µM;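 active means every replicate shows more than 75% inhibition of signal versus neutral control wells; inconclusive means half to three quarters of replicates exceed 75% inhibition; inactive means fewer than half of replicates exceed 75% inhibition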
# An asterisk follows results filed as active; ? = inconclusive; / = no result shown.
SMILES,ALR H2O2 inh,Mot1-301 SUMO,HIF activator,AI-2 QS mod,others
Cc1ccc(NC(=O)CSC2=NCCN2)cc1,-3,272,0,-1,
Cc1ccc(Cn2ncn(-c3ccccc3)c2=O)cc1,-14,/,1,?,JMH597 growth=4;BB721 lum counter=95*;BB721 growth=26;JMH597 AI-2 mod=97*
COc1ccc(CCNC(=O)CSc2nn3c(=O)c(C)nnc3s2)cc1OC,14,4,1,17,
O=C(CSc1nc2ccccc2s1)NCc1cc([N+](=O)[O-])ccc1O,99*,3,-2,32,
Cc1ccc(CNc2ccc3c(c2)ncn3C)cc1,67,-31,2,-82*,JMH597 growth=18;BB721 lum counter=91*;BB721 growth=-15;JMH597 AI-2 mod=95*
COC(=O)c1cccc(Cn2nc(C)c([N+](=O)[O-])c2C)c1,/,-36,0,-4,
COc1ccc(/C=C/C(=O)Oc2cc(O)cc(O)c2)cc1,/,263,-1,-95*,JMH597 growth=-8;BB721 lum counter=98*;BB721 growth=-20;JMH597 AI-2 mod=99*
CCc1ccc(CN(C)C(=O)c2cc(COc3cccc(C(F)(F)F)c3)on2)nc1,1,-1,2,-83*,JMH597 growth=?;BB721 lum counter=92*;BB721 growth=?;JMH597 AI-2 mod=95*
O=C(NCc1ccc2c(c1)CCO2)Nc1ccccc1,-3,261,3,-83*,JMH597 growth=-7;BB721 lum counter=96*;BB721 growth=0;JMH597 AI-2 mod=96*
COc1cccc(OCc2nc(-c3cccc([N+](=O)[O-])c3)no2)c1,-8,20,0,-83*,JMH597 growth=14;BB721 lum counter=86*;BB721 growth=-21;JMH597 AI-2 mod=93*
COc1ccc(-n2nc(C(=O)NCC(=O)N3CCN(c4ccccc4)CC3)c3ccccc3c2=O)cc1OC,-8,-8,1,2,
Cc1cccc(CSc2nnc(-c3ccco3)o2)c1,-4,-9,3,-91*,JMH597 growth=-3;BB721 lum counter=97*;BB721 growth=-10;JMH597 AI-2 mod=98*
CCOc1ccc(-n2c(SCC(N)=O)nc3sc4c(c3c2=O)CCN(C)C4)cc1,/,3,/,25,
O=C(CSc1ncccc1-c1nc2ccccc2[nH]1)NCc1ccco1,-5,-5,0,37,
CN(Cc1cccnc1)C(=O)c1cc(COc2ccc3c(c2)CCCC3)on1,5,12,4,-80*,
Cc1ccc(OCCN(C)C(=O)C2CCC(=O)N(CCCN3CCOCC3)C2)cc1 (configuration not stated),2,-7,0,16,
O=C(NCc1ccc2c(c1)OCO2)Nc1ccc2nsnc2c1,-6,1,0,-85*,JMH597 growth=79*;BB721 lum counter=97*;BB721 growth=3;JMH597 AI-2 mod=99*
Cc1ccc(CN(C)C(=O)c2cc(COc3cccc(C(F)(F)F)c3)on2)o1,44,-9,0,-81*,JMH597 growth=65*;BB721 lum counter=95*;BB721 growth=87*;JMH597 AI-2 mod=96*
O=C1OCCC1Sc1nc2cc(Cl)ccc2s1 (configuration not stated),-3,16,0,37,
COc1ccccc1CNc1nc2ccccc2n1CCN1CCCCC1,98*,-4,0,12,
CCOC(=O)c1oc2ccccc2c1COC(=O)C(C)NC(=O)c1ccco1 (configuration not stated),/,10,/,/,
Oc1ccc(-n2nnnc2SCc2ccccc2Br)cc1,25,-6,-2,?,JMH597 growth=12;BB721 lum counter=81*;BB721 growth=1;JMH597 AI-2 mod=87*
O=S(=O)(c1ccc2ccccc2c1)N1CCN(C(=S)Nc2ccccc2F)CC1,2,-5,0,-97*,JMH597 growth=25;BB721 lum counter=100*;BB721 growth=-25;JMH597 AI-2 mod=100*
CC(=O)c1c(C)cc(C)c(CSc2nnc(-c3ccco3)o2)c1C,90*,0,-1,-81*,JMH597 growth=22;BB721 lum counter=89*;BB721 growth=16;JMH597 AI-2 mod=91*
O=C(NCc1ccco1)C1CCN(C(=O)c2ccc(Cl)cc2Cl)CC1,/,3,1,5,
SMILES,ALR H2O2 inh,Mot1-301 SUMO,HIF activator,AI-2 QS mod,others
O=C1NCCCC1C(=O)N/N=C/c1cccc(Cl)c1 (configuration not stated),1,0,0,-79*,JMH597 growth=-13;BB721 lum counter=89*;BB721 growth=2;JMH597 AI-2 mod=93*
Cc1cc(SCC(=O)Nc2c(C)n(C)n(-c3ccccc3)c2=O)nc2ccccc12,0,15,0,15,
CCOC(=O)c1c(S(=O)(=O)N2c3ccccc3CC2C)c(C)n(C)c1C (configuration not stated),-2,-17,1,6,
CC(C)COc1ccc(/C(=N/O)c2ccccc2)cc1,-2,-10,1,-85*,JMH597 growth=20;BB721 lum counter=94*;BB721 growth=27;JMH597 AI-2 mod=95*
O=C(NCc1ccccc1F)Nc1ccc([N+](=O)[O-])cc1,-1,5,2,?,JMH597 growth=15;BB721 lum counter=91*;BB721 growth=24;JMH597 AI-2 mod=93*
O=C(NCc1nc(-c2ccccc2)no1)c1ccc(Br)o1,0,19,0,-95*,JMH597 growth=-24;BB721 lum counter=98*;BB721 growth=-28;JMH597 AI-2 mod=99*
O=C1CN(C(=O)COC(=O)CCCOc2ccccc2)c2ccccc2N1,-6,105,0,-81*,JMH597 growth=-7;BB721 lum counter=94*;BB721 growth=-17;JMH597 AI-2 mod=96*
CCC(C)[C@H](NC(=O)c1cc2cc(Cl)ccc2n1C)C(=O)N1CCC(C(=O)O)CC1 (some centres not stated),-7,1,1,2,
Cc1cccc(OCC(=O)O/N=C(\N)c2ccccn2)c1,-3,-3,3,-91*,JMH597 growth=-1;BB721 lum counter=93*;BB721 growth=0;JMH597 AI-2 mod=96*
CCCCNC(=O)CC1N=C2c3ccccc3N=C(SCC(=O)Nc3cccc(C)c3)N2C1=O (configuration not stated),98*,-18,0,6,
O=C(/C=C/Sc1ccccc1)c1ccccc1,?,41,5,-92*,JMH597 growth=10;BB721 lum counter=98*;BB721 growth=47;JMH597 AI-2 mod=98*
O=C(CNC1CCCCCC1)Nc1ccc(N2CCCC2)cc1,94*,-12,0,48,
O=C(C1CCCN(C2CC(=O)N(c3ccc(F)cc3)C2=O)C1)N1CCCC1 (configuration not stated),-18,198,0,30,
O=C(O)CCCNS(=O)(=O)Cc1ccccc1,-13,4,0,18,
Cc1ccc(C(=O)NNC(=S)Nc2cccc(Cl)c2Cl)cc1[N+](=O)[O-],97*,26,0,3,
O=C(CNC(=O)c1cccs1)N/N=C/c1ccc(Cl)cc1,0,-17,0,-87*,JMH597 growth=-3;BB721 lum counter=96*;BB721 growth=9;JMH597 AI-2 mod=96*
Cc1ccc2cc(CN(C(=O)c3ccncc3)C(C)C)c(=O)[nH]c2c1,-10,306*,0,20,
O=C(CNc1ccc(Br)cc1)c1ccc(O)cc1,8,9,1,-82*,JMH597 growth=-13;BB721 lum counter=90*;BB721 growth=-42;JMH597 AI-2 mod=93*
Cc1nonc1NC(=O)CSc1nc(CCC2CCCC2)nc2ccccc12,1,14,-1,22,
CCCCc1ccc(NC(=O)CC(C)(C)C)cc1,-6,-5,3,-76*,
Oc1ccc(/C=N/NC(=S)Nc2cccnc2)cc1O,99*,-10,-1,-6,
S=c1[nH]nc(-c2cccnc2)n1C1CCCCC1,?,6,0,35,
Cc1csc(NC(=O)CCCSc2nc3ccccc3s2)n1,-4,-20,-1,14,
Cc1cccc(NC(=O)CCN2C(=O)c3ccccc3C2=O)c1,-4,-3,-1,?,JMH597 growth=-5;BB721 lum counter=88*;BB721 growth=1;JMH597 AI-2 mod=92*
Cc1ccc(C(=O)NNc2c3ccccc3nc3ccccc23)cc1,22,-2,0,-3,
Cc1cccc(N(C(=O)CCC(=O)Nc2cc(C)on2)C(C(=O)NC2CCCC2)c2ccccc2)c1 (configuration not stated),/,376,0,12,
COC(=O)c1ccc(C)c(NC(=O)Cn2cnc3ccccc3c2=O)c1,-5,-8,0,-86*,JMH597 growth=-16;BB721 lum counter=94*;BB721 growth=-18;JMH597 AI-2 mod=96*
COC(=O)CCCCCN1C(=O)NC(C2CC2)C(C(=O)OCc2ccccc2)=C1C (configuration not stated),-17,147,2,6,
Cc1ccc(NC(=O)CSCC(=O)Nc2cccc3ncccc23)cc1,-13,-16,2,8,
